# Values joined by “and” are separate entries in the source; they are usually repeats but may differ in a detail not shown here. Equal values may be shown once. Records with an inconclusive call do not appear. Active and inactive are the calls of the source.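 How the source made its calls, unless noted: active means compounds whose cell count with miR-34 switched on is under 0.7 times the count with it off; inactive means the rest.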
# Legend:
# [1] = sensitizers of A549 cells to miR-34 induction, primary screen, imaging, A549 dox-inducible miR-34, nuclei and caspase counts (AID 1347080); conditions: A549 miR-34 inducible, Hoechst nuclei count, 48 h
# [2] = viability rescue of complex I mutant cybrids, primary screen, cell-based, galactose medium, ATP luminescence (AID 1645843;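 active means z-score of at least 1.8 in each of two replicates, scored against plate mean and spread of sample wells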;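 further: positive z means more ATP and so rescue of galactose-driven cybrid death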); conditions: complex I mutant cybrid cells, 72 h, stronger effect = higher value
# [3] = circadian clock period modulators, cell-based, LOPAC library, luminescence reporter (AID 2774; call rule not given here;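 further: values are relative to mean of DMSO wells on each plate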); conditions: circadian reporter cells, at 7 µM, actives lie on both sides
# [4] = biological target: ATP-dependent translocase ABCB1 (Homo sapiens) (UniProt P08183); assay: MDR1 (ABCB1) efflux transporter inhibition, cell-based (AID 377; in the data active means fluorescence slope change above about 50%); conditions: MDR1-expressing cells, fluorescent substrate accumulation slope; stronger effect = higher value; concentration not given here
# [5] = hESC survival regulators, cell-based (AID 493140; call rule not given here;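 further: cells exposed to compounds for four days before counting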); conditions: human embryonic stem cell survival screen; stronger effect = higher value
# [6] = liver-stage malaria parasite growth inhibition, primary screen, cell-based, HepG2, luciferase luminescence, HepG2 viability (AID 624349; in the data active means parasite load remaining mostly below about 12%, no sharp cut-off; inactive means mostly above about 10%;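 further: 100% = mean of DMSO negative control wells on the same plate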); conditions: P. berghei liver stage in HepG2, luciferase luminescence, concentration not given here; parasite load remaining: stronger effect = lower value; viability: measured here: HepG2 viability without parasites
# [7] = test system: Hepatitis C virus NS3 helicase; assay: HCV NS3 helicase inhibitors, primary screen, biochemical, fluorescence polarization, LOPAC1280 library (AID 687035; in the data active means inhibition above about 37%); conditions: Purified HCV NS3 helicase, Cy5-dT15 ssDNA binding fluorescence polarization; stronger effect = higher value; concentration not given here
# [8] = Cy5 fluorescence quenching or enhancement artefacts, artefact control for HCV NS3 helicase inhibitor project, biochemical, LOPAC1280 (AID 687037; call rule not given here); conditions: Cy5-DNA-NS3h complex fluorescence interference counterscreen
# [9] = inhibitors of Cryptococcus chitosan production, flow cytometry, Cibacron Brilliant Red staining (AID 1347148; call rule not given here;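 further: compound exposure lasted three days at 37 degrees C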); conditions: Cryptococcus neoformans chitosan, stronger effect = lower value; at 10 µM unless noted
# [10] = measured here: relative caspase fold change +Dox/-Dox
# [11] = measured here: total cells with miR-34 induction, stronger effect = lower value
# [12] = measured here: total cells without miR-34 induction
# [13] = stronger effect = lower value, cell number ratio, induced over uninduced
# Chain of ATP-dependent translocase ABCB1 (Homo sapiens) (P08183 whole entry, looked up): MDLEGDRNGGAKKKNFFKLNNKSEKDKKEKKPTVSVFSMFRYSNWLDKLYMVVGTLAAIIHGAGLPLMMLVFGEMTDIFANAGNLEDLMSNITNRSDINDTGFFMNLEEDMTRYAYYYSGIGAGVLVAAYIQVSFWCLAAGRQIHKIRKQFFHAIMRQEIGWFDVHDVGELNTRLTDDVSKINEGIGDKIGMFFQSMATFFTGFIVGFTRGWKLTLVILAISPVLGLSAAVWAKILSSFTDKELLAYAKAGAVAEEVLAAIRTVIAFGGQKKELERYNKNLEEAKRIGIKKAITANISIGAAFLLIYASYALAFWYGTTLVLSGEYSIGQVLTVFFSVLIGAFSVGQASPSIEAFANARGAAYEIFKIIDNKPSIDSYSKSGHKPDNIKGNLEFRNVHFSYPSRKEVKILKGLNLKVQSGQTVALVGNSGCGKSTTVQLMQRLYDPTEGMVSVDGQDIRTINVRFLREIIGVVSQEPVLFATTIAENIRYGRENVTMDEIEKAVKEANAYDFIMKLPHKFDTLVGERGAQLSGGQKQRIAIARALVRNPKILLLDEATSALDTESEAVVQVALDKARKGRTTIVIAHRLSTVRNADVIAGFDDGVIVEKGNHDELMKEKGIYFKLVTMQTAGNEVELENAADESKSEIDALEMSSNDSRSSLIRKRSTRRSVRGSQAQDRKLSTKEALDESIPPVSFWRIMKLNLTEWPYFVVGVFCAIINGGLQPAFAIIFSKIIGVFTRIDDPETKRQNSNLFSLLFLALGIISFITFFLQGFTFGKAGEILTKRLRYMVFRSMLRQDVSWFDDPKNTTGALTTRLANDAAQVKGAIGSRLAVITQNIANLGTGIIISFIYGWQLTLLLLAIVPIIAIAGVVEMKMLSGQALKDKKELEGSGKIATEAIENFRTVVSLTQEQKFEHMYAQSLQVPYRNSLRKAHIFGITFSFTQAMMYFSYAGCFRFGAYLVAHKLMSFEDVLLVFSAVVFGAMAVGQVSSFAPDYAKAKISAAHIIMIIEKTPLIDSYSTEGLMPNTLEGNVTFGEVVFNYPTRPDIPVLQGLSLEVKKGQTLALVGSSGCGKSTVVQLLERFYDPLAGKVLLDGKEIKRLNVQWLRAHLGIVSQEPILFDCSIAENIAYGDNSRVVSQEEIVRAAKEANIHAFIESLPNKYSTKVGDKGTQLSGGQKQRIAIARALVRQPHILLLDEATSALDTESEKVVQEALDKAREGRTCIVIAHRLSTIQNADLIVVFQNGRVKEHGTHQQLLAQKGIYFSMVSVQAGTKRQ
structure (smiles),measurement,setting,value
CC1CCCC(O)CCCCCc2cc(O)cc(O)c2C(=O)O1 (configuration not stated),fold change,[1]; stronger effect = lower value,0.901 (inactive)
same,fold change,[1]; [10],1.75
same,cell count,[1]; [11],8720
same,cell count,[1]; [12],9680
same,z-score,[2],-0.095 (inactive)
C[C@H]1C2Cc3ccc(O)cc3C1(C)CCN2CC1CC1 (some centres not stated),period change,[3],-0.055 h (inactive)
same,fold change,[1]; stronger effect = lower value,0.949 (inactive)
same,fold change,[1]; [10],1.14
same,cell count,[1]; [11],10600
same,cell count,[1]; [12],11200
same,z-score,[2],-0.12 (inactive)
C/C=C1/C[C@@H](C)[C@](O)(CO)C(=O)OCC2=CCN3CC[C@@H](OC1=O)[C@@H]23,fluorescence slope change,[4],18.1% (inactive)
same,survival,[5],3.83 (inactive)
same,parasite load remaining,[6],209% (inactive) and 79.8% (inactive)
same,viability,[6],107% and 75%
same,fold change,[1]; stronger effect = lower value,0.877 (inactive)
same,fold change,[1]; [10],2.22
same,cell count,[1]; [11],8650
same,cell count,[1]; [12],9870
C[C@]12Cc3cn[nH]c3CC1CCC1C2CC[C@@]2(C)C1CC[C@]2(C)O (some centres not stated),fold change,[1]; stronger effect = lower value,0.922 (inactive)
same,fold change,[1]; [10],1.42
same,cell count,[1]; [11],8110
same,cell count,[1]; [12],8800
same,z-score,[2],-0.42 (inactive)
NC(CCCCCP(=O)(O)O)C(=O)O (configuration not stated),period change,[3],-0.03 h (inactive)
same,inhibition,[7],-1% (inactive)
same,fluorescence ratio (interference),[8],1 (inactive)
same,fold change,[1]; stronger effect = lower value,1.02 (inactive)
same,fold change,[1]; [10],2.45
same,cell count,[1]; [11],10400
same,cell count,[1]; [12],10200
same,z-score,[2],0.42 (inactive)
CCCCC/C=C\C/C=C\C/C=C\C/C=C\CCCC(=O)N[C@H](C)CO,survival,[5],87.2 (inactive)
same,fold change,[1]; stronger effect = lower value,0.941 (inactive) and 1.01 (inactive)
same,fold change,[1]; [10],0.931 and 0.764
same,cell count,[1]; [11],5390 and 6000
same,cell count,[1]; [12],5730 and 5950
CC(C)CC(NP(=O)(O)O[C@@H]1O[C@@H](C)[C@H](O)[C@@H](O)[C@H]1O)C(=O)NC(Cc1c[nH]c2ccccc12)C(=O)O (some centres not stated),period change,[3],0.015 h (inactive)
same,inhibition,[7],-2% (inactive)
same,fluorescence ratio (interference),[8],1 (inactive)
same,fold change,[1]; stronger effect = lower value,0.965 (inactive)
same,fold change,[1]; [10],0.942
same,cell count,[1]; [11],10500
same,cell count,[1]; [12],10900
same,z-score,[2],0.455 (inactive)
C=C(C)CN1CC[C@]23c4c5ccc(O)c4OC2c2[nH]c4ccccc4c2C[C@@]3(O)C1C5 (some centres not stated),fold change,[1]; stronger effect = lower value,0.245 (active)
same,fold change,[1]; [10],1.96
same,cell count,[1]; [11],761
same,cell count,[1]; [12],3110
same,z-score,[2],-1.44 (inactive)
Oc1ccc2c3c1OC1C(O)CC[C@@]4(O)C(C2)N(CC2CCC2)CC[C@]314 (some centres not stated),fold change,[1]; stronger effect = lower value,0.877 (inactive)
same,fold change,[1]; [10],1.82
same,cell count,[1]; [11],8530
same,cell count,[1]; [12],9720
same,z-score,[2],0.8 (inactive)
CN1CC[C@]2(c3cccc(O)c3)Cc3nc4ccccc4cc3CC2C1 (some centres not stated),fold change,[1]; [13],0.813 (inactive)
same,fold change,[1]; [10],1.31
same,cell count,[1]; [11],7470
same,cell count,[1]; [12],9190
same,z-score,[2],-0.555 (inactive)
CCCCCCCCCCCCCCCCOC[C@@H](O)COP(=O)([O-])OCC[N+](C)(C)C,survival,[5],114 (inactive)
same,fold change,[1]; stronger effect = lower value,0.982 (inactive) and 0.938 (inactive)
same,fold change,[1]; [10],1.56 and 0.831
same,cell count,[1]; [11],5950 and 5610
same,cell count,[1]; [12],6060 and 5980
C[N+]1=Cc2cc3c(cc2CC1)OCO3,parasite load remaining,[6],30.1% (inactive)
same,viability,[6],46.5%
same,fold change,[1]; [13],0.917 (inactive)
same,fold change,[1]; [10],1.08
same,cell count,[1]; [11],9060
same,cell count,[1]; [12],9880
CCCCCc1cc(O)c2c(c1)OC(C)(C)[C@H]1CCC(C(=O)O)=CC21 (some centres not stated),fold fluorescence,[9],7.25 (inactive)
CCN1C[C@]2(C)CC[C@H](OC)[C@@]34C1[C@]1(OCO[C@@]15C[C@H](OC)[C@H]1C[C@]3(O)[C@@H]5[C@H]1OC)[C@@H](OC(C)=O)[C@H]24,parasite load remaining,[6],91.7% (inactive)
same,viability,[6],96.9%
same,fold change,[1]; [13],0.951 (inactive)
same,fold change,[1]; [10],0.675
same,cell count,[1]; [11],10000
same,cell count,[1]; [12],10500
C[C@H]1O[C@@H](OC2CC[C@]3(C=O)[C@H]4CC[C@]5(C)[C@@H](C6=CC(=O)OC6)CC[C@]5(O)[C@@H]4CC[C@]3(O)C2)C[C@H](O)[C@@H]1O (some centres not stated),parasite load remaining,[6],0.83% (inactive)
same,viability,[6],69.5%
same,fold change,[1]; [13],0.718 (inactive)
same,fold change,[1]; [10],1.73
same,cell count,[1]; [11],1040
same,cell count,[1]; [12],1440
CC(C)NC[C@H](O)c1ccc(N)c(C#N)c1,fold fluorescence,[9],4.74 [at 228 µM] (inactive)
CC[C@@H](C)C(=O)O[C@H]1[C@H](O)[C@H]2[C@@H](CN3C[C@@H](C)CC[C@H]3[C@@]2(C)O)C2C[C@]34O[C@@]5(O)[C@@H](OC(=O)[C@](C)(O)CC)CC[C@@]3(C)[C@@H]5[C@@H](OC(C)=O)[C@@H](OC(C)=O)[C@H]4[C@@]21O (some centres not stated),parasite load remaining,[6],119% (inactive)
same,viability,[6],111%
same,fold change,[1]; [13],0.898 (inactive)
same,fold change,[1]; [10],1.61
same,cell count,[1]; [11],9180
same,cell count,[1]; [12],10200
CN1C[C@H](C(=O)N[C@]2(C)C[C@@]3(O)C4CCCN4C(=O)[C@H](Cc4ccccc4)N3C2=O)C=C2c3cccc4[nH]cc(c34)C[C@H]21 (some centres not stated),parasite load remaining,[6],49.1% (inactive)
same,viability,[6],102%
same,fold change,[1]; [13],0.836 (inactive)
same,fold change,[1]; [10],6.73
same,cell count,[1]; [11],10900
same,cell count,[1]; [12],13000
CCN1C[C@]2(COC)CC[C@H](OC)[C@@]34C1[C@]1(OCO[C@@]15C[C@H](OC)[C@H]1C[C@@H]3[C@@H]5[C@H]1OC)[C@@H](O)[C@H]24,parasite load remaining,[6],79.2% (inactive)
same,viability,[6],96.3%
same,fold change,[1]; [13],0.844 (inactive)
same,fold change,[1]; [10],1.35
same,cell count,[1]; [11],8580
same,cell count,[1]; [12],10200
CCCCCCCCCCCCCC(=O)O[C@H]1[C@H](C)[C@]2(O)[C@H](C=C(CO)C[C@@]3(O)C(=O)C(C)=C[C@H]23)[C@H]2C(C)(C)[C@@]12OC(C)=O,fold fluorescence,[9],4.29 [at 81.1 µM] (inactive)
CO[C@H]1C=C2CCN(C)[C@H]2C2c3cc4c(cc3C(=O)O[C@@H]21)OCO4 (some centres not stated),parasite load remaining,[6],64.2% (inactive)
same,viability,[6],100%
same,fold change,[1]; [13],0.936 (inactive)
same,fold change,[1]; [10],0.836
same,cell count,[1]; [11],9140
same,cell count,[1]; [12],9770
NCCC(O)C(=O)N[C@@H]1C[C@H](N)[C@@H](OC2O[C@H](CN)[C@@H](O)[C@H](O)[C@H]2N)[C@H](OC2O[C@H](CO)C(O)[C@H]2O)[C@H]1O (some centres not stated),parasite load remaining,[6],106% (inactive)
same,viability,[6],91%
same,fold change,[1]; [13],0.815 (inactive)
same,fold change,[1]; [10],1.54
same,cell count,[1]; [11],7990
same,cell count,[1]; [12],9800
CC(=O)O[C@H]1C[C@H](O[C@H]2[C@@H](O)C[C@H](O[C@H]3[C@@H](O)C[C@H](O[C@H]4CC[C@@]5(C)[C@H](CC[C@]6(C)[C@]5(C)C[C@@H](O)[C@]5(C)[C@@H](C7=CC(=O)OC7)CC[C@@]56O)C4)O[C@@H]3C)O[C@@H]2C)O[C@H](C)[C@H]1O[C@@H]1O[C@H](CO)[C@@H](O)[C@H](O)[C@H]1O,parasite load remaining,[6],0.31% (inactive)
same,viability,[6],66.6%
same,fold change,[1]; [13],0.992 (inactive)
same,fold change,[1]; [10],1.14
same,cell count,[1]; [11],808
same,cell count,[1]; [12],815
